Most compounds without a hit are left out; they make up all but 6.5% or so of the library.
HepG2 tox: kills HepG2 cells in TGF-b inhibitor counter-screen. HepG2 CAGA-GFP viability, ATP luminescence, 18 h. Potency, µM (doses to about 46.1 µM), usual class: cytotoxic. 0.76% of 410,000 active. AID 588856
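CellTiter-Glo luminescence gave cytotoxicity after 18 hours at 37 degrees C. The cells were HepG2 CAGA-GFP in 1% FBS DMEM, stimulated with 500 pg/mL TGF-beta after compound addition. %Activity was normalised to no-cell wells (complete cell-killing) and DMSO (no toxicity), and curves were fitted and classified.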
IL1B secr inh: blocks inflammasome-driven IL-1 beta release | THP-1 LPS/ATP IL-1B secretion, AlphaLISA, 16 h; hits give low values | 4.7% of 360,000 active | activity change, % at 57.5 µM; in the data active means activity change below about -50%; inconclusive means mostly about -30% to -49%
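Secreted IL-1B measured by AlphaLISA bead assay after 16 h compound exposure of THP-1 cells; compounds (final up to 57.5 uM) added 1 h before LPS (250 ng/mL) and ATP (1.25 mM) stimulation; lower signal means less secretion.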
TGFb inhibitor: inhibitors of TGF-b signaling | Potency, µM (titrated, usually from 46.1 µM), most hits filed as inhibitors | 1.2% of 410,000 active | HepG2 CAGA-GFP TGF-b/SMAD3 reporter, GFP fluorescence, 18 h; TGF-beta stimulated, 500 pg/mL final | AID 588855; further: nearly all actives have a fitted effect of over 65% in size
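Smad-responsive CAGA-GFP expression was quantified in HEPG2 cells exposed to compounds and 500 pg/mL final TGF-beta for 18 h at 37 degrees C; unstimulated wells defined full inhibition.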
Giardia killer: kills Giardia lamblia. AID 540267. activity change, % at 7.66 µM, hits read low. Giardia lamblia trophozoite viability. 0.15% of 340,000 active; in the data active means activity change below about -80%; inconclusive means between about -30% and that limit;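 further: parasites exposed to compound for two days anaerobically before the ATP read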
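Giardia lamblia trophozoites (100 cells/well) were incubated with compounds for 48 h at 37 deg C under anaerobic conditions. Viability was read as ATP content by one-step luminescence after 15-30 min at room temperature.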
HT1080NT lethal: kills 2HG-producing HT-1080-NT fibrosarcoma cells; HT-1080-NT fibrosarcoma viability, CellTiter-Glo ATP luminescence, 48 h; Potency, µM (highest dose often 46.1 µM), hits mostly cytotoxic; 1.6% of 360,000 active; AID 686970;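 further: NT is the 2HG producing partner of a matched IDH1 knockdown line; nearly all actives have a fitted effect of over 55% in size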
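Fibrosarcoma NT cells, 750 per well in 5% FBS RPMI, were exposed to compound for 48 hours. Viability: CellTiter-Glo luminescence.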
HT1080 IDH1KD tx: kills HT-1080 cells with IDH1 knockdown; Potency, µM (series often up to 46.1 µM), hits mostly cytotoxic; 2% of 360,000 active; AID 686971; HT-1080 IDH1 knockdown viability, ATP luminescence, 48 h
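Knockdown cells (IDH1KD HT-1080) received compounds 2 h after plating at 750 cells/well and were kept 48 h at 37 °C in 5% FBS RPMI. A CellTiter-Glo luminescence read gave % activity for curve fitting.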
Each line names hits and unclear results; the compound was inactive in the other large screens. Unless noted, the call rests on the fitted dose curve; in most records, active means well fitted curve in the direction sought with a large enough effect; inconclusive means small, poorly fitted or top-dose-only effect, or another doubt; inactive means no such curve, though single readings can be large; an effect the other way counts as inactive or inconclusive.

CCN(c1ccccc1)S(=O)(=O)c1cccc(C(=O)NCC(c2ccc(OC)cc2)N2CCCCC2)c1 (stereo not given)	TGFb inhibitor inconclusive, HT1080NT lethal inconclusive, HT1080 IDH1KD tx inconclusive (no result: Giardia killer)
CCOC(=O)c1c(C)n(C(=O)c2ccco2)c(=O)n1C(=O)c1ccco1	IL1B secr inh -68
CC[C@]1(O)CC2CN(CCc3c([nH]c4ccccc34)[C@@](C(=O)OC)(c3cc4c(cc3OC)N(C)[C@H]3[C@@](O)(C(=O)OC)[C@H](OC(C)=O)[C@]5(CC)C=CCN6CC[C@]43[C@@H]65)C2)C1 (stereo not given in full)	TGFb inhibitor inconclusive (no result: IL1B secr inh, Giardia killer, HT1080NT lethal, HT1080 IDH1KD tx)
COc1ccc(CCNCC(O)COc2cccc(Br)c2)cc1OC (stereo not given)	IL1B secr inh -61, Giardia killer inconclusive
Cc1ccc(-n2c(SCC(=O)Nc3cccc(S(=O)(=O)NC4=NCCCCC4)c3)nc3ccccc3c2=O)cc1C	none
Cc1ccc(NS(=O)(=O)c2ccc(Cl)c(NC(=S)NC(=O)C3CCCCC3)c2)cc1Cl	HepG2 tox 11µM, IL1B secr inh -77, TGFb inhibitor inconclusive, HT1080NT lethal inconclusive, HT1080 IDH1KD tx inconclusive
COC(=O)c1ccccc1NC(=O)CSc1nnc(-c2cccnc2)n1N	none
Nc1nc(SCc2ccc(Br)cc2)[nH]c(=O)c1-c1ccccc1	none
CCS(=O)(=O)Nc1ccc(C(=O)OC)cc1	none
CCN(CC)C(=O)Cn1cnc2sc(C(=O)NCCCN3CCOCC3)c(C)c2c1=O	none
CC(NC(=O)Cn1ncc(Cl)c(Cl)c1=O)C12CC3CC(CC(C3)C1)C2 (stereo not given)	IL1B secr inh -119.3, HT1080NT lethal 18.4µM, HT1080 IDH1KD tx 10.3µM
CN1C(=O)NC(c2ccccc2Cl)C2=C1CC(C)(C)CC2=O (stereo not given)	none
Cc1ccc(SCCC(=O)N(C)CC(=O)Nc2c(C)cccc2C)cc1	none
C=CCN1CCN(C(c2ccc(Cl)cc2)c2nnnn2CCc2ccc(OC)c(OC)c2)CC1 (stereo not given)	none
CC(C)OC(=O)N(C)C[C@@H]1OCc2cnnn2CCCC(=O)N([C@@H](C)CO)C[C@H]1C	none (no result: Giardia killer)
COc1ccc(C(C)C)cc1S(=O)(=O)N1CCN(C)CC1	none
CCc1ccc(Nc2nnc(SCC(=O)Nc3ccc(C(=O)O)cc3)s2)cc1	Giardia killer inconclusive
O=C(CSc1nc2ccccc2o1)Nc1ccccc1N1CCOCC1	none
O=C(OCc1ccc(F)cc1)c1cc2ccccc2cc1O	none
Cc1nnc(NC(=O)c2ccc3c(c2)C(=O)N(CC2CCCO2)C3=O)s1 (stereo not given)	none
OCC1(Cc2ccccc2Cl)CCN(C/C=C/c2ccccc2)CC1	TGFb inhibitor inconclusive
CCc1ccc(C(=O)NNC(=O)CC2OC(=O)c3ccccc32)cc1 (stereo not given)	none
COc1ccc(C(=O)Nc2ccc(C(=O)c3ccccc3)cc2)cc1	TGFb inhibitor inconclusive, HT1080NT lethal inconclusive, HT1080 IDH1KD tx inconclusive
CCN(CC)c1ccc(/C=N/Nc2ccc(C)cc2)c(O)c1	none
Cc1[nH]c(C)c(C(=O)/C=C/c2ccc([N+](=O)[O-])cc2)c1C	IL1B secr inh -97, TGFb inhibitor inconclusive, HT1080NT lethal inconclusive, HT1080 IDH1KD tx 12µM
Cc1ccccc1Nc1c(-c2ccccn2)nc2ccccn12	TGFb inhibitor inconclusive, HT1080NT lethal inconclusive, HT1080 IDH1KD tx inconclusive
COCc1cccc(-c2csc(C(O)c3cccc(OC)c3)n2)c1 (stereo not given)	none (no result: Giardia killer)
CCOc1ncccc1C(=O)NCc1cccc(OC)c1	none
Nc1nc2ncccc2cc1C(=O)NCCc1cccs1	HT1080 IDH1KD tx 15µM (no result: HepG2 tox, TGFb inhibitor, Giardia killer)
Cc1cccc(-n2c(CCc3ccccc3)nnc2SCC(=O)c2ccccc2)c1	IL1B secr inh -86, TGFb inhibitor inconclusive
Cc1nc(-c2ccc(NC(=O)c3ccco3)cc2)cs1	Giardia killer -98, HT1080NT lethal inconclusive, HT1080 IDH1KD tx inconclusive
OC(CNCc1ccccn1)c1ccccc1 (stereo not given)	none
CCCCCCNC(=O)CC(c1ccccc1)c1cc(Br)ccc1O (stereo not given)	HepG2 tox 13µM, IL1B secr inh inconclusive, TGFb inhibitor 13µM, HT1080NT lethal inconclusive, HT1080 IDH1KD tx inconclusive
Cc1cccc(C)c1OCc1cc(=O)n2c(-c3ccccc3)csc2n1	TGFb inhibitor 10µM (no result: IL1B secr inh, Giardia killer, HT1080NT lethal, HT1080 IDH1KD tx)
CC(=O)Oc1ccc(C(=O)Nc2ccccc2NC(=O)c2ccc(OC(C)=O)cc2)cc1	none
COc1ccc(NS(=O)(=O)c2ccc(C(=O)N3CCCCCC3)cc2)cc1	IL1B secr inh -52, TGFb inhibitor inconclusive, HT1080NT lethal 18µM
O=C(Nc1cccc(C(F)(F)F)c1)c1cccnc1N1CCN(c2ccccc2)CC1	IL1B secr inh -77, TGFb inhibitor inconclusive, HT1080NT lethal inconclusive
O=C(/C=C/c1ccco1)NC(=S)Nc1cccc(-c2nc3ccccc3s2)c1	HT1080NT lethal 23.1µM, HT1080 IDH1KD tx 20.6µM
O=C(Cn1ncc(Cl)c(Cl)c1=O)NC(=O)NC1CCCCC1	IL1B secr inh -102.7, TGFb inhibitor inconclusive, HT1080NT lethal inconclusive, HT1080 IDH1KD tx 6.51µM
COc1ccc(CN2C(=O)CSCC2(C)C(=O)NC(C)C)cc1 (stereo not given)	none (no result: HepG2 tox, TGFb inhibitor, Giardia killer)
O=C(COC(=O)c1cccc2c1C(=O)c1ccccc1C2=O)NC1CCCCC1	IL1B secr inh -132, TGFb inhibitor inconclusive, HT1080NT lethal inconclusive, HT1080 IDH1KD tx inconclusive
CC1CCc2[nH]c3ccc(C(=O)NCC4CCCO4)cc3c2C1 (stereo not given)	IL1B secr inh -51
CCOC(=O)c1sc(SCC(=O)Nc2ccc(N(C)C)cc2)nc1N	IL1B secr inh -67, HT1080 IDH1KD tx inconclusive
C#CC(=O)N(c1ccc(OC)cc1OC)C(C(=O)NC1CCCC1)c1cccs1 (stereo not given)	IL1B secr inh -102.4, TGFb inhibitor inconclusive, HT1080NT lethal 0.92µM, HT1080 IDH1KD tx inconclusive
CN1CCN(c2nc(-c3ccncc3)nc3ccccc23)CC1	IL1B secr inh -57, HT1080NT lethal inconclusive, HT1080 IDH1KD tx inconclusive
